# Vc quorum ag: inducers of Vibrio cholerae quorum light production without autoinducers; V. cholerae BH1578 lux reporter, luminescence, 6 h; activation, % at 18.7 µM; actives 0.16% (n = 350,000); in the data active means activation mostly above about 9.7%, no sharp cut-off; inconclusive means no clear call, values can overlap the other calls; inactive means mostly below about 3.7%
# Anthrax LF inh2: anthrax lethal factor protease inhibition; P15917; multiplex microsphere protease cleavage assay, LF; inhibition, % at 10 µM; actives 0.12% (n = 360,000); AID 588501
# Autofluor counter: compound fluorescence in toxin protease inhibitor counterscreen | AID 624483 | actives 3.1% (n = 360,000) | fluorescence intensity (no concentration beside the values) | compound autofluorescence counterscreen, microsphere flow cytometry; hits give high values; in the data active means fluorescence intensity above about 16000; inconclusive means no clear call, values can overlap the other calls
# BoNT A protease: inhibitors of Botulinum neurotoxin A light chain protease | actives 0.17% (n = 360,000) | multiplex microsphere protease substrate cleavage, flow cytometry | AID 588499 | inhibition, % at 10 µM
# BoNT-F LC inh: BoNT F light chain protease inhibition | inhibition, % at 10 µM | actives 0.22% (n = 360,000) | Multiplex microsphere protease cleavage assay, flow cytometry; in the data active means inhibition above about 35%, passing the limit was not always enough; inconclusive means no clear call, values can overlap the other calls
# Numbers stand for hits; . = inactive; ? = inconclusive. In the library only some 3.5% were active in any assay of this set; here they are far more common. Unless noted, no stated cut-off is given here; in the data, active means inhibition above about 30%; inconclusive means no clear call, values can overlap the other calls; inactive means below that.
SMILES,Vc quorum ag,Anthrax LF inh2,Autofluor counter,BoNT A protease,BoNT-F LC inh
O=C(CSc1nc(Cc2ccccc2)nc2ccccc12)c1ccc2c(c1)OCCO2,.,.,.,.,.
CCCSc1nc(NCc2ccco2)c2c3c(sc2n1)COC(C)(C)C3,.,.,17467,.,.
CCn1cc(S(=O)(=O)NCCc2ccc(OC)c(OC)c2)cn1,.,.,.,.,.
COc1cc2sc(-c3ccc(S(C)(=O)=O)cc3)c(C#CCO)c2cc1OC,.,.,.,.,.
COc1ccc(C(CNC(=O)c2cc3ccccc3cc2OC)N2CCCC2)cc1 (stereo unspecified),.,.,27989,?,.
O=C(c1cc2ccccn2n1)N1CCN(c2cccc(C(F)(F)F)c2)CC1,.,.,20114,.,.
COc1ccc(CCN=C(C)C2=C(O)C(c3ccccc3)OC2=O)cc1OC (stereo unspecified),.,.,.,.,.
CCOC(=O)n1c(=O)oc2cc(S(=O)(=O)N3CCCCC3)ccc21,.,.,23136,.,.
COC(=O)C1=NN(c2ccc(C)cc2)C2(S1)SC(C(C)=O)=C(C)N2c1ccccc1 (stereo unspecified),.,.,23648,.,.
CN(C)c1ccc(/C=N/NC(=O)C(O)(c2ccccc2)c2ccccc2)o1,.,.,16827,?,.
CCNC(=O)C(C)Oc1ccc(Cl)cc1Cl (stereo unspecified),.,.,.,.,.
Cn1nnnc1SCC(=O)NCc1cccc(C(=O)O)c1,.,.,20029,?,.
CCN(CC)c1nc(Nc2ccccc2)nc(Oc2ccc(=O)[nH]n2)n1,.,.,.,.,.
COCCCNC(=O)c1ccc(N2CCCC2)c(NS(=O)(=O)c2ccc(C)cc2)c1,.,.,24938,.,.
O=C(c1ccccc1)N1CCn2c(nc3ccccc32)C1,.,.,19484,?,.
C/C=C(\C)CN1CCc2cc(OC)c(OC)cc2C1,.,.,24105,.,.
OC[C@@H]1CN(Cc2ccc(Cl)cc2)C[C@H](n2cnc3c(NC4CC4)ncnc32)O1,.,.,.,.,.
Cc1ccc2[nH]c(=O)c(CN(CCCN3CCOCC3)C(=O)NC3CCCCC3)cc2c1,.,.,22874,?,.
COC(=O)c1ccc(Cn2cc(C(F)(F)F)ccc2=O)cc1,.,.,.,.,.
CCCCCCC(=O)N(O)C1CC(=O)N(c2ccc(C)cc2)C1=O (stereo unspecified),.,.,.,30.5,.
Cc1nn(-c2ccc(F)cc2F)c2c1-c1nc(N3CCCC3)ncc1CC2,.,.,23757,?,.
O=C(Nc1cccnc1)Nc1ccc(Br)cc1Cl,.,.,16594,.,.
COC(=O)c1[nH]c2ccc(C)cc2c1NC(=O)CCN1CCN(Cc2ccc3c(c2)OCO3)CC1,.,.,22086,.,.
Cc1ccc(CSCCNC(=O)c2ccc(Cl)c(S(=O)(=O)N3CCOCC3)c2)cc1,.,.,20110,.,.
CC1CN(CCCOc2ccccc2[N+](=O)[O-])CC(C)O1 (stereo unspecified),.,.,23581,.,.
SMILES,Vc quorum ag,Anthrax LF inh2,Autofluor counter,BoNT A protease,BoNT-F LC inh
COc1ccc(C)cc1NC(=O)c1ccc2c(O)c(S(=O)(=O)c3ccccc3)c(=O)[nH]c2c1,.,.,.,.,.
Cc1ccc(C)c(NC(=O)CCC(=O)NNC(=O)c2cccc([N+](=O)[O-])c2)c1,.,.,24147,?,.
COc1ccc(OCC(=O)Nc2ncc3c(n2)CC(C)(C)CC3=O)cc1,.,.,22939,?,.
O=C(NCc1ccccn1)C1CCN(C2CCN(Cc3cccc(F)c3)CC2)CC1,.,.,.,.,.
O=C(NCC(c1ccco1)N1CCc2ccccc2C1)C(=O)Nc1ccc(F)cc1F (stereo unspecified),.,.,.,.,.
CCc1ccccc1NC(=O)CSc1nc2n[nH]c(C)c2c(=N)n1-c1ccc(OC)cc1,.,.,.,.,.
O=C(CC1C(=O)NCCN1Cc1ccccc1)NCCCOc1cccnc1 (stereo unspecified),.,.,?,.,.
OC1(c2ccccc2)c2ccccc2-c2ncccc21 (stereo unspecified),.,.,.,.,.
Cc1cccc2cc(C#N)c(N3CCN(C)CC3)nc12,.,.,.,.,.
CC(C)Oc1nc(-c2ccc(Cl)cc2)nc2ccccc12,.,.,.,.,?
COC(=O)C1=C(NC(=O)c2cccc(OC)c2)CCS1,.,.,22750,.,.
COc1ccccc1NS(=O)(=O)c1ccc(NC(=O)c2ccccn2)cc1,.,.,?,.,.
Cc1nn(C(=O)c2cccnc2)c(C)c1Sc1ccccc1,.,.,.,.,.
O=C(O)CCCC(=O)OCCCCc1cccs1,.,.,19404,?,.
COC(=O)COc1ccc(S(=O)(=O)Nc2ccc(C(N)=O)cc2)cc1,.,.,.,.,.
CNC(=O)c1cc2cccc(OC)c2oc1=O,.,.,.,.,.
CCOc1ccc(C2=Nn3c(nnc3-c3ccc(OC)cc3)SC2)cc1,.,.,17851,.,.
Cc1cc(C)c(C(=O)N2CCC(N3CCC(C(=O)NC(C)C)CC3)CC2)o1,.,.,?,.,?
CCn1c2ccccc2c2nnc(SCC(=O)Nc3ncccn3)nc21,.,.,21373,?,.
CN(C)c1ccc(/C=C(\C#N)C(=O)Nc2nc3c(s2)CCN(Cc2ccccc2)C3)cc1,.,.,.,.,57.5
O=c1cc(CSc2nnc(-c3ccco3)o2)c2ccccc2[nH]1,.,.,22171,?,.
Cc1ccc(S(=O)(=O)NCc2ccc3c(c2)cc(C)n3C)cc1,.,.,.,81,.
CN(C(=O)c1cccc(NC(=O)Cc2ccc(NC(=O)C3CCN(C(=O)C4CCC4)CC3)cc2)c1)C1CCCCC1,.,.,.,.,.
CCOC(=O)N1CCC(NC(=O)C2CCN(c3ccc(N4CCOCC4)nn3)CC2)CC1,.,.,23805,.,.
CC(C)CC(NC(=O)c1cccs1)c1nnc(SCc2ccc(Cl)c(Cl)c2)n1C (stereo unspecified),.,.,.,.,.
SMILES,Vc quorum ag,Anthrax LF inh2,Autofluor counter,BoNT A protease,BoNT-F LC inh
C/C(N)=C(/C#N)C(=O)COC(=O)CNS(=O)(=O)c1c(F)cccc1F,.,.,.,.,.
COc1ccc(CN2CCN(c3ncccn3)CC2)c(OC)c1,.,.,22491,.,.
CC(C)N(Cc1nc(-c2ccc(Cl)cc2)no1)C(=O)C(c1ccccc1)c1ccccc1,.,.,.,.,.
Nc1c(C(=O)N2CCCCC2)sc(=S)n1-c1ccccc1,.,.,21338,.,.
C=CCNC(=O)COC(=O)COc1ccc(Cl)cc1,.,.,.,.,.
O=CN1CCCN(Cc2nc(-c3cccc(Cl)c3)no2)CC1,.,.,.,.,.
COC(=O)C(O)(CC(=O)Nc1ccc(C)c(F)c1)C(F)(F)F (stereo unspecified),.,.,16452,?,.
Cc1cccc(N2CCN(C(=O)CSCc3c(C)noc3C)CC2)c1C,.,.,23925,.,.

# High-throughput results (PubChem BioAssay)
